In PubChem BioAssay AID1159580 (chemical genetic matrix, 2015):
Values joined by “and” are separate entries in the source; they are usually repeats but may differ in a detail not shown here. Identical values can stand only once. The whole screen tested about 5,500 compounds, of which about 2,000 (36%) were called active. Another 18% or so got no clear call; they are omitted. Rule as the data show it: active = normalized growth mostly below about 0.91 (no sharp cut-off); inconclusive = no clear call, values can overlap the other calls; inactive = mostly above about 0.92. The list shows a part of the results.

Assay: chemical genetic growth profiling, strain panel (AID 1159580);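 also: tested at 20 µM; growth read once vehicle control cultures reached saturation at 30 °C; 1 = growth at the plate median or of vehicle wells; lower values mean less growth of the strain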
Conditions: S. cerevisiae deletion strains, growth OD

Measured: normalized growth

CO[C@H]1/C=C/O[C@@]2(C)Oc3c(C)c(O)c4c(O)c(c(/C=N/N5CCN(C)CC5)c(O)c4c3C2=O)NC(=O)/C(C)=C\C=C\C(C)[C@H](O)[C@@H](C)[C@@H](O)[C@@H](C)[C@@H](OC(C)=O)[C@@H]1C (some centres not stated)
inactive: locus YAL013W, strain DEP1, active compounds read low 1 | locus YAL021C, strain ccr4, active compounds read low 1.01 | locus YAL026C, strain drs2, active compounds read low 1.02 | locus YAL030W, strain snc1, active compounds read low 1.02 | locus YBL061C, strain skt5, active compounds read low 1.03 | locus YBR009C, strain hhf1, active compounds read low 1.02 | locus YBR021W, strain FUR4, active compounds read low 0.998 | locus YBR023C, strain chs3, active compounds read low 1.03 | locus YBR171W, strain sec66, active compounds read low 1.03 | locus YBR229C, strain ROT2, active compounds read low 1 | locus YBR231C, strain swc5, active compounds read low 1.03 | locus YBR279W, strain paf1, active compounds read low 1 | locus YCL011C, strain gbp2, active compounds read low 1.02 | locus YCL016C, strain dcc1, active compounds read low 1.01 | locus YCL029C, strain bik1, active compounds read low 1.02 | locus YCL061C, strain MRC1, active compounds read low 1.02 | locus YCL069W, strain vba3, active compounds read low 1.03 | locus YCR088W, strain abp1, active compounds read low 1.03 | locus YDL005C, strain med2, active compounds read low 1.02 | locus YDL035C, strain GPR1, active compounds read low 0.996 | locus YDL040C, strain nat1, active compounds read low 1.02 | locus YDL074C, strain BRE1, active compounds read low 1.04 | locus YDL101C, strain DUN1, active compounds read low 1.03 | locus YDL185W, strain tfp1, active compounds read low 1.01 | locus YDL192W, strain arf1, active compounds read low 1.02 | locus YDR001C, strain nth1, active compounds read low 1.02 | locus YDR069C, strain doa4, active compounds read low 1.01 | locus YDR101C, strain arx1, active compounds read low 1.01 | locus YDR159W, strain sac3, active compounds read low 1.03 | locus YDR162C, strain NBP2, active compounds read low 1.01 | locus YDR195W, strain ref2 1.09 | locus YDR297W, strain sur2, active compounds read low 1.01 | locus YDR318W, strain mcm21, active compounds read low 1.01 | locus YDR334W, strain swr1, active compounds read low 1.02 | locus YDR335W, strain msn5, active compounds read low 1.03 | locus YDR388W, active compounds read low 1.02 | locus YDR392W, strain spt3, active compounds read low 0.957 | locus YDR502C, strain sam2, active compounds read low 1.01 | locus YEL003W, strain gim4, active compounds read low 0.995 | locus YEL037C, strain rad23, active compounds read low 1.02 | locus YEL061C, strain CIN8 (second series), active compounds read low 1.02 | locus YEL061C, strain CIN8, active compounds read low 1.01 | locus YER015W, strain faa2, active compounds read low 1.03 | locus YER016W, strain bim1, active compounds read low 1.02 | locus YER110C, active compounds read low 1.03 | locus YER111C, strain swi4, active compounds read low 1.03 | locus YER155C, strain BEM2 (second series), active compounds read low 1.02 | locus YER155C, strain BEM2, active compounds read low 1 | locus YER167W, strain BCK2, active compounds read low 0.996 | locus YFR010W, strain ubp6, active compounds read low 1.02 | locus YGL078C, strain dbp3, active compounds read low 1.01 | locus YGL086W, strain mad1, active compounds read low 1.02 | locus YGL167C, strain pmr1, active compounds read low 1.02 | locus YGL173C, strain kem1, active compounds read low 1.03 | locus YGL227W, strain vid30, active compounds read low 1.04 | locus YGL240W, strain doc1, active compounds read low 1.03 | locus YGL248W, strain PDE1, active compounds read low 1.03 | locus YGL253W, strain hxk2, active compounds read low 1.02 | locus YGR135W, strain pre9, active compounds read low 1.02 | locus YGR252W, strain gcn5, active compounds read low 1 | locus YHR013C, strain ard1, active compounds read low 1.05 | locus YHR027C, strain rpn1, active compounds read low 1.02 | locus YHR030C, strain SLT2, active compounds read low 1.01 and 1.08 | locus YHR079C, strain IRE1 (second series), active compounds read low 1.02 | locus YHR079C, strain IRE1, active compounds read low 1.05 | locus YHR094C, strain hxt1, active compounds read low 1.01 | locus YHR129C, strain ARP1, active compounds read low 1.01 | locus YHR142W, strain chs7, active compounds read low 1.06 | locus YHR200W, strain rpn10, active compounds read low 1.02 | locus YIL066C, strain RNR3, active compounds read low 1.01 | locus YIL073C, strain SPO22, active compounds read low 1.04 | locus YIL125W, strain kgd1, active compounds read low 1.03 | locus YIR030C, strain dcg1, active compounds read low 1.02 | locus YJL092W, strain hpr5, active compounds read low 1.02 | locus YJL095W, strain BCK1 (second series), active compounds read low 1.02 | locus YJL095W, strain BCK1, active compounds read low 1.04 and 1.03 | locus YJL115W, strain asf1, active compounds read low 1.01 | locus YJL129C, strain trk1, active compounds read low 1 | locus YJL134W, strain LCB3, active compounds read low 1.01 | locus YJL154C, strain vps35, active compounds read low 1.04 | locus YJL164C, strain tpk1, active compounds read low 1.03 | locus YJL166W, strain qcr8, active compounds read low 1.02 | locus YJL168C, strain set2, active compounds read low 1.02 | locus YJL187C, strain SWE1 (second series), active compounds read low 1.03 | locus YJL187C, strain SWE1, active compounds read low 1.02 | locus YJR043C, strain POL32, active compounds read low 0.998 | locus YJR066W, strain TOR1, active compounds read low 1 | locus YKL009W, strain mrt4, active compounds read low 1.02 | locus YKL068W, active compounds read low 1.01 | locus YKL085W, strain MDH1 (second series), active compounds read low 1.01 | locus YKL085W, strain MDH1, active compounds read low 1.01 | locus YKL160W, strain elf1, active compounds read low 1.02 | locus YKR001C, strain vps1, active compounds read low 1.02 | locus YKR026C, strain gcn3, active compounds read low 1.03 | locus YKR091W, strain srl3, active compounds read low 1.02 | locus YLL001W, strain dnm1, active compounds read low 1.02 | locus YLL026W, active compounds read low 1.01 | locus YLL041C, strain sdh2, active compounds read low 1.02 | locus YLR027C, strain aat2, active compounds read low 1.02 | locus YLR039C, strain RIC1, active compounds read low 1.02 | locus YLR058C, strain SHM2, active compounds read low 1.02 | locus YLR102C, strain apc9, active compounds read low 1.02 | locus YLR113W, strain HOG1, active compounds read low 1.05 | locus YLR221C, strain rsa3, active compounds read low 1 | locus YLR258W, strain gsy2, active compounds read low 1.02 | locus YLR262C, strain YPT6 (second series), active compounds read low 0.982 | locus YLR262C, strain YPT6, active compounds read low 1.05 | locus YLR268W, strain sec22, active compounds read low 1.03 | locus YLR320W, strain mms22, active compounds read low 1.01 | locus YLR330W, strain CHS5, active compounds read low 1.01 | locus YLR342W, strain FKS1 (second series), active compounds read low 0.98 | locus YLR342W, strain FKS1, active compounds read low 1.02 | locus YLR357W, strain rsc2, active compounds read low 1.03 | locus YLR370C, strain arc18, active compounds read low 1.02 | locus YLR371W, strain rom2, active compounds read low 1.02 | locus YLR384C, strain iki3, active compounds read low 1.02 | locus YLR418C, strain cdc73, active compounds read low 1.02 | locus YML016C, strain PPZ1, active compounds read low 1.01 | locus YML032C, strain rad52, active compounds read low 1.02 | locus YML120C, strain ndi1, active compounds read low 1.01 | locus YML124C, strain tub3, active compounds read low 1.03 | locus YMR058W, strain fet3, active compounds read low 1.03 | locus YMR078C, strain ctf18, active compounds read low 1.02 | locus YMR125W, strain sto1, active compounds read low 1.04 | locus YMR129W, active compounds read low 1.02 | locus YMR205C, strain PFK2, active compounds read low 1.01 | locus YMR223W, strain ubp8, active compounds read low 1.02 | locus YMR231W, strain pep5, active compounds read low 1.02 | locus YMR307W, strain GAS1, active compounds read low 0.927 | locus YNL067W, strain RPL9B, active compounds read low 1.04 | locus YNL071W, strain lat1, active compounds read low 1.02 | locus YNL153C, strain GIM3, active compounds read low 1.02 | locus YNL183C, strain NPR1, active compounds read low 1.01 | locus YNL209W, strain ssb2, active compounds read low 1.02 | locus YNL233W, strain BNI4, active compounds read low 1.02 | locus YNL248C, strain rpa49, active compounds read low 1.02 | locus YNL250W, strain rad50, active compounds read low 1.01 | locus YNL271C, strain bni1, active compounds read low 1.02 | locus YNL298W, strain CLA4, active compounds read low 1.03 | locus YNL307C, strain MCK1, active compounds read low 1.02 | locus YNL322C, strain KRE1 (second series), active compounds read low 1.01 | locus YNR049C, strain mso1, active compounds read low 1.03 | locus YNR052C, strain pop2, active compounds read low 1.02 | locus YOL006C, strain TOP1, active compounds read low 1.11 | locus YOL012C, strain htz1 1.35 | locus YOL147C, strain pex11, active compounds read low 1.02 | locus YOR001W, strain rrp6, active compounds read low 1.01 | locus YOR061W, strain CKA2, active compounds read low 1.01 | locus YOR069W, strain VPS5, active compounds read low 1.01 | locus YOR070C, strain gyp1, active compounds read low 1.03 | locus YOR080W, strain dia2, active compounds read low 1.03 | locus YOR083W, strain WHI5, active compounds read low 1.02 | locus YOR106W, strain vam3, active compounds read low 1.03 | locus YOR136W, strain idh2, active compounds read low 1.02 | locus YOR144C, strain elg1, active compounds read low 1.02 | locus YOR184W, strain ser1, active compounds read low 1.02 | locus YOR231W, strain MKK1, active compounds read low 1.02 | locus YOR265W, strain rbl2, active compounds read low 1.04 | locus YOR270C, strain vph1, active compounds read low 0.999 | locus YOR290C, strain snf2, active compounds read low 1.01 | locus YOR316C, strain cot1, active compounds read low 1.01 | locus YPL051W, strain arl3, active compounds read low 1.03 | locus YPL078C, strain atp4, active compounds read low 1.01 | locus YPL106C, strain sse1, active compounds read low 1 | locus YPL240C, strain hsp82, active compounds read low 1.02 | locus YPL256C, strain CLN2, active compounds read low 1.06 | locus YPR119W, strain clb2, active compounds read low 1.02 | locus YPR141C, strain kar3, active compounds read low 1.02 | locus YPR163C, strain tif3, active compounds read low 1.01 | locus YPR167C, strain met16, active compounds read low 1.03 | strain wtn01, active compounds read low 1
active: locus YDR137W, strain rgp1, active compounds read low 0.803
